According to PubChem BioAssay (NCI):
This is part of a sample that, as a whole, favours compounds with a hit. Of some 79,000 tested, about 15% had one in any assay. Unmarked numbers belong to inactive results. Active and inactive are the calls of the source. No stated cut-off is given here; in the data, active means growth inhibition above about 70%; inactive means the rest. Where a SMILES comes first, the peptide text is derived from it. The star is where a group is joined. Boc = CC(C)(C)OC(=O)*; OBn = c1ccc(CO*)cc1; Bn = c1ccc(C*)cc1

Columns and labels:
[1] = NCI Yeast Anticancer Drug Screen. Data for the rad50 strain (AID 155);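 further: 0% = growth of vehicle-only cultures of the same strain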; settings: S. cerevisiae rad50 strain growth inhibition, active compounds read high
How it was run: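 Compounds were tested on a yeast strain with an engineered DNA damage repair alteration; the reported value is growth inhibition normalised to vehicle treatment.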

[2] = NCI Yeast Anticancer Drug Screen. Data for the mec2-1 strain (AID 157); settings: S. cerevisiae mec2-1 strain, active compounds read high
How it was run: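 Yeast mec2-1 mutant treated with compound. Readout: growth inhibition vs vehicle controls.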

[3] = NCI Yeast Anticancer Drug Screen. Data for the sgs1 mgt1 strain (AID 161);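 further: 0% = growth of cultures given vehicle only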; settings: S. cerevisiae sgs1 mgt1 strain, active compounds read high
How it was run: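 Genetically altered yeast, compound exposure, growth inhibition relative to vehicle.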

[4] = NCI Yeast Anticancer Drug Screen. Data for the cln2 rad14 strain (AID 165);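 further: 0% = growth equal to vehicle treated cultures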; settings: S. cerevisiae cln2 rad14 strain, active compounds read high
How it was run: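 cln2 rad14 yeast strain; compound exposure; growth inhibition read vs vehicle controls.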

[5] = NCI Yeast Anticancer Drug Screen. Data for the bub3 strain (AID 167); settings: S. cerevisiae bub3 mutant strain, active compounds read high
How it was run: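 Growth of a checkpoint-deficient yeast mutant is measured after compound exposure. Values represent inhibition relative to vehicle.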

[6] = NCI Yeast Anticancer Drug Screen. Data for the mlh1 rad18 strain (AID 175); settings: S. cerevisiae mlh1 rad18 strain growth inhibition, active compounds read high
How it was run: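 Yeast w/ defined DNA-repair lesions; compound exposure; growth vs vehicle controls → % inhibition.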

[7] = at 5.0 µM (retest, dose inferred, filed as 0.5)
[8] = at 50.0 µM (retest, dose inferred, filed as 5.0)

Compound	growth inhibition [1, 7]	growth inhibition [1, 8]	growth inhibition ([1]; at 50.0 µM)	growth inhibition [2, 7]	growth inhibition [2, 8]	growth inhibition ([2]; at 50.0 µM)	growth inhibition [3, 7] [%]	growth inhibition [3, 8]	growth inhibition ([3]; at 50.0 µM)	growth inhibition [4, 7]	growth inhibition [4, 8]	growth inhibition ([4]; at 50.0 µM)	growth inhibition [5, 7]	growth inhibition [5, 8]	growth inhibition ([5]; at 50.0 µM)	growth inhibition [6, 7]	growth inhibition [6, 8]	growth inhibition ([6]; at 50.0 µM)
NNCc1cc(Cl)c2cccnc2c1O	18%	96% (active)	98.8% (active)	6%	99% (active)	98.8% (active)	7	98% (active)	98.5% (active)	-8%	98% (active)	97.5% (active)	-1%	98% (active)	99% (active)	9%	98% (active)	98.7% (active)
CN=C(N)N/N=C(\C)c1ccc2c(c1)Cc1cc(/C(C)=N/NC(N)=NC)ccc1-2	63%	94% (active)	87% (active)	53%	96% (active)	75.9% (active)	45	98% (active)	83.2% (active)	50%	95% (active)	85.3% (active)	54%	96% (active)	86.1% (active)	59%	96% (active)	86.4% (active)
COC(=O)c1nc2ccc([N+](=O)[O-])cc2n1O	-154%	-155%	2.25%	-54%	-59%	19.8%	-60	-70%	2.95%	-53%	-60%	36%	-68%	-80%	4.8%	-116%	-111%	4.3%
N/N=C(\N)c1ccc2ccc3cccnc3c2n1	1%	73% (active)	74% (active)	2%	73% (active)	42.3%	-2	77% (active)	56.8%	-7%	62%	45.9%	-3%	59%	41.5%	13%	79% (active)	52.8%
O=C(O)CCCCC1CCCCC1.[Cu+2]	31%	94% (active)	14.7%	23%	90% (active)	-3.1%	13	93% (active)	36%	8%	30%	0.9%	17%	91% (active)	6.2%	19%	94% (active)	1.85%
CN(C)CC1Cc2ccsc2C1=O (configuration not stated)	0%	85% (active)	99% (active)	5%	75% (active)	99.5% (active)	3	54%	99.4% (active)	1%	76% (active)	99.5% (active)	0%	88% (active)	99.3% (active)	0%	93% (active)	99.2% (active)
S=C(N/N=C/c1ccccn1)Nc1ccccn1	-1%	99% (active)	90.8% (active)	-2%	99% (active)	92.9% (active)	3	99% (active)	91.5% (active)	-15%	98% (active)	88.5% (active)	-2%	98% (active)	90.9% (active)	-3%	96% (active)	90.1% (active)
C[CH2][Ge]([CH2]C)([CH2]C)[O]C(=O)C([O][Ge]([CH2]C)([CH2]C)[CH2]C)c1ccccc1 (configuration not stated)	15%	15%	91.2% (active)	6%	6%	93% (active)	13	13%	91.3% (active)	15%	15%	89.5% (active)	5%	5%	90.6% (active)	23%	23%	89.5% (active)
CC(C)(C)c1cc(C(O)(C(F)(F)F)C(F)(F)F)c(S)c(C(O)(C(F)(F)F)C(F)(F)F)c1	8%	98% (active)	98.8% (active)	-6%	99% (active)	99.3% (active)	9	98% (active)	98.8% (active)	16%	98% (active)	99% (active)	7%	97% (active)	99% (active)	4%	95% (active)	99% (active)
Cc1cc2nc(CS)[nH]c2cc1C	-13%	41%	66.3%	4%	44%	51.9%	15	70% (active)	70.8% (active)	31%	51%	43.2%	26%	85% (active)	55.9%	-13%	61%	44.2%
CCN(CC)CCOC(=O)C1C(c2ccccc2)C1(c1ccccc1)c1ccccc1 (configuration not stated)	1%	77% (active)	73% (active)	4%	63%	62.8%	8	97% (active)	88.7% (active)	3%	60%	77.3% (active)	8%	85% (active)	75.2% (active)	5%	96% (active)	92.8% (active)
CC(C)CC(NC(=O)C(Cc1ccccc1)NC(=O)C(COCc1ccccc1)NC(=O)OC(C)(C)C)C(=O)OCc1ccccc1 (stereo not drawn) (Boc-Ser(Bn)-Phe-Leu-OBn; configuration not given here)	16%	13%	16.8%	22%	15%	2.6%	-15	-29%	17.2%	-3%	7%	16.2%	-4%	-7%	25.4%	26%	15%	24.3%
Nc1ccc(-c2nc3ccccc3s2)cc1Br	33%	74% (active)	8%	24%	77% (active)	18.8%	31	97% (active)	21.1%	27%	63%	10.8%	28%	96% (active)	52%	34%	88% (active)	55.9%
COc1ccc(OC)c2c(C(=O)O)c(C(C)c3ccccc3)ccc12 (configuration not stated)	-1%	70% (active)	85.8% (active)	3%	73% (active)	91.2% (active)	2	64%	91.2% (active)	1%	74% (active)	96.2% (active)	-6%	65%	81.7% (active)	3%	75% (active)	92.3% (active)
CN(C)CC1CC/C(=C\c2ccc(O)cc2)C1=O (configuration not stated)	11%	78% (active)	89.2% (active)	-19%	98% (active)	93.7% (active)	-4	98% (active)	91.6% (active)	24%	53%	77.6% (active)	-26%	97% (active)	91.9% (active)	19%	92% (active)	90.6% (active)
CCCCCCCCCCCCCCCCOP(=O)([O-])OCC[N+](C)(C)C	99% (active)	99% (active)	99.8% (active)	99% (active)	100% (active)	99.6% (active)	66	100% (active)	99.6% (active)	97% (active)	99% (active)	99.2% (active)	99% (active)	99% (active)	99.7% (active)	98% (active)	99% (active)	99.8% (active)
COC(=O)c1cc(OC)c(OC)c(OC)c1	4%	72% (active)	4.25%	1%	18%	-0.5%	2	29%	-13.1%	2%	60%	-23.3%	2%	70% (active)	36.9%	-1%	48%	0.25%
CC(=O)N1CCC(Cc2ccccc2)CC1	-105%	95% (active)	2.3%	-46%	80% (active)	18.3%	-49	92% (active)	11.2%	-55%	70% (active)	56.9%	-51%	89% (active)	22.4%	-103%	91% (active)	25%
Cc1c(C)c2cc3c(=O)ccoc3c(C)c2oc1=O	32%	76% (active)	48.1%	1%	38%	19.6%	-11	21%	30.5%	8%	45%	42%	-1%	52%	30.4%	-11%	68%	69.6%
